Some test systems named below: NCI-H226 lung; NCI-H322M lung; HOP-62 NSCLC; HOP-92 NSCLC; A549/ATCC NSCLC; 786-0 renal; COLO 205 colon; DU-145 prostate; K-562 leukemia; RXF 393 renal; SF-268 CNS; SF-295 CNS; SF-539 CNS; UACC-257 melanoma; M14 melanoma; MALME-3M melanoma; MDA-MB-231 breast.
Holding throughout (assay): NCI-60 one-dose screen, 48 h (100 = growth as untreated, 0 = no growth, -100 = all killed)
The next assay relates to NCI-H23 lung. The note with it: 10 µM.
The subject of the next assay is NCI-H522 lung. The settings on record: 10 µM unless noted.
The next assay has as its system NCI-H460 lung. The settings on record: 10 µM.

Among the data in PubChem BioAssay (NCI) are growth values, retold here.

Each structure is given as a SMILES string. Several values for one entry are separate records, joined by “and”; a condition that tells them apart may be missing. Identical values can stand only once. This is part of a sample that, as a whole, favours compounds with a hit. Of some 83,000 tested, about 20% had one in any assay.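 Plates (96-well) were seeded with cells, treated with compound at one concentration, and incubated for 48 hours before percent growth was determined.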 A number with no mark means an inactive call. Activity calls are given as the source filed them. Rule for the calls: active = growth percent below 10; inactive = the rest. Where a SMILES comes first, the peptide text is derived from it. [ ]: non-standard residue; d: D form. ξ: configuration not given here. ξV = CC(C)C(N)C(=O)O

On to `CCCCCC(C)c1ccc(O)c(C)c1` (stereo unspecified), for which the growth was 104% in the assay with NCI-H23 lung; 96% with NCI-H226 lung (10 µM); 99.3% in the assay on NCI-H322M lung (10 µM); 98.4% in the assay with HOP-62 NSCLC (10 µM); 98% with HOP-92 NSCLC (10 µM); 88.2% with NCI-H522 lung. Further, the growth in the assay with A549/ATCC NSCLC (10 µM) was 113%; in the assay on 786-0 renal (10 µM) it was 93.6%; with COLO 205 colon (10 µM), 111%; in the assay with DU-145 prostate (10 µM unless noted), 103%; in the assay on K-562 leukemia (10 µM), 90.6%; in the assay on RXF 393 renal (10 µM unless noted), 113%. For the same compound, the growth with SF-268 CNS (10 µM) was 98.3%; in the assay with SF-295 CNS (10 µM), 95.5%; with SF-539 CNS (10 µM), 103%; with UACC-257 melanoma (10 µM), 99.3%; in the assay with M14 melanoma (10 µM), 97.7%.

Turning to `Cc1nc(N=C(N)N)nc2ccc3ccccc3c12`, the growth in the assay on NCI-H23 lung was 27.6%; in the assay with NCI-H226 lung (10 µM), 25.8%; in the assay on NCI-H322M lung (10 µM), -3.99% (active); with HOP-62 NSCLC (10 µM), -14% (active); with HOP-92 NSCLC (10 µM), -25.5% (active); in the assay with NCI-H522 lung it was -35.1% (active). Moreover, the growth in the assay with A549/ATCC NSCLC (10 µM) was 20.6%; in the assay on 786-0 renal (10 µM), 10.8%; with COLO 205 colon (10 µM) it was -16.4% (active); in the assay with DU-145 prostate (10 µM unless noted), 5.58% (active); in the assay on K-562 leukemia (10 µM), -4.93% (active); with MALME-3M melanoma (10 µM), -37.8% (active). The growth is -0.868% (active) in the assay on MDA-MB-231 breast (10 µM); 4.87% (active) in the assay on RXF 393 renal (10 µM unless noted); -25.4% (active) in the assay on SF-268 CNS (10 µM); 1.84% (active) in the assay with SF-295 CNS (10 µM); 4.58% (active) in the assay with SF-539 CNS (10 µM); -9.97% (active) in the assay with UACC-257 melanoma (10 µM). In addition, the growth with M14 melanoma (10 µM) was 4.95% (active).

With `O=c1ccn(C2CC(O)C(COC(c3ccccc3)(c3ccccc3)c3ccccc3)O2)c(=O)[nH]1` (stereo unspecified), the growth is 91.7% in the assay on NCI-H226 lung (10 µM); 36.2% in the assay on NCI-H226 lung (100 µM); 87.5% in the assay with NCI-H322M lung (10 µM); 68.8% with NCI-H322M lung (100 µM); 89.2% with HOP-62 NSCLC (10 µM); 72% in the assay on HOP-62 NSCLC (100 µM). Moreover, the growth is 87.8% with HOP-92 NSCLC (10 µM); 25.4% in the assay on HOP-92 NSCLC (100 µM); 53.6% [100 µM] with NCI-H522 lung; 74.8% in the assay with A549/ATCC NSCLC (10 µM); 44% with A549/ATCC NSCLC (100 µM); 82% in the assay on 786-0 renal (10 µM). In addition, the growth with 786-0 renal (100 µM) was 65.5%; in the assay on COLO 205 colon (10 µM), 114%; in the assay on COLO 205 colon (100 µM), 59.4%; in the assay on DU-145 prostate (10 µM), 107%; in the assay with DU-145 prostate (100 µM), 55.7%; in the assay on K-562 leukemia (10 µM), 79.1%. The growth was 26.5% in the assay on K-562 leukemia (100 µM); 94.4% in the assay with MALME-3M melanoma (10 µM); 70.7% with MALME-3M melanoma (100 µM); 73.5% in the assay with MDA-MB-231 breast (10 µM); 66.1% with MDA-MB-231 breast (100 µM); 86.5% in the assay on RXF 393 renal (10 µM). The growth was 36.6% in the assay on RXF 393 renal (100 µM); 83% in the assay on SF-268 CNS (10 µM); 42.9% with SF-268 CNS (100 µM); 38.2% in the assay with SF-295 CNS (100 µM); 97.2% in the assay on SF-539 CNS (10 µM); 60.3% in the assay with SF-539 CNS (100 µM). Also, the growth with UACC-257 melanoma (100 µM) is 55.2%; in the assay with M14 melanoma (10 µM), 81.4%; with M14 melanoma (100 µM), 52.5%.

Turning to `O=C1NC(=O)c2cc([N+](=O)[O-])ccc21`, the growth in the assay on NCI-H23 lung was 105%; with NCI-H226 lung (10 µM) it was 97.7%; with NCI-H322M lung (10 µM), 99%; in the assay with HOP-62 NSCLC (10 µM), 101%; in the assay with HOP-92 NSCLC (10 µM), 82.3%; in the assay on NCI-H522 lung, 102%. Besides, the growth is 107% with A549/ATCC NSCLC (10 µM); 112% in the assay with 786-0 renal (10 µM); 111% in the assay on COLO 205 colon (10 µM); 112% in the assay with DU-145 prostate (10 µM unless noted); 119% in the assay with K-562 leukemia (10 µM); 106% with MALME-3M melanoma (10 µM). Besides, the growth in the assay on MDA-MB-231 breast (10 µM) is 107%; in the assay on RXF 393 renal (10 µM unless noted), 108%; with SF-268 CNS (10 µM) it was 106%; with SF-295 CNS (10 µM), 101%; in the assay on SF-539 CNS (10 µM), 101%; with UACC-257 melanoma (10 µM), 104%. For the same compound, the growth in the assay on M14 melanoma (10 µM) is 118%.

As for `CC(C)C(NC(=O)CN)C(=O)O` (stereo unspecified) (H-Gly-[ξV]-OH), the growth in the assay on NCI-H23 lung is 101% and 106%; in the assay on NCI-H226 lung (10 µM), 102% and 100%; in the assay on NCI-H322M lung (10 µM), 100% and 105%; in the assay with HOP-62 NSCLC (10 µM) it was 106% and 98%; in the assay on NCI-H460 lung, 113% and 103%; with HOP-92 NSCLC (10 µM) it was 102%. Also, the growth in the assay with NCI-H522 lung is 95.9% and 89.7%; in the assay with A549/ATCC NSCLC (10 µM), 95% and 99.2%; with 786-0 renal (10 µM), 95.1% and 106%; with COLO 205 colon (10 µM), 117% and 113%; in the assay with DU-145 prostate (10 µM unless noted), 107% and 110%; in the assay on K-562 leukemia (10 µM) it was 92.9% and 104%. Moreover, the growth in the assay with MALME-3M melanoma (10 µM) is 101% and 99.8%; in the assay with MDA-MB-231 breast (10 µM), 106%; in the assay with RXF 393 renal (10 µM unless noted), 104% and 108%; in the assay with SF-268 CNS (10 µM) it was 104% and 101%; in the assay on SF-295 CNS (10 µM) it was 97.4% and 101%; with SF-539 CNS (10 µM), 103% and 106%. Also, the growth was 110% and 101% in the assay on UACC-257 melanoma (10 µM); 105% and 108% in the assay with M14 melanoma (10 µM).

`CCCCCCCCCCCCCCCCCCOCC(COP(=O)([O-])OCC[N+](C)(C)C)OC` (stereo unspecified): the growth with NCI-H226 lung (10 µM) is 93.9%; in the assay with NCI-H322M lung (10 µM) it was 107%; with HOP-62 NSCLC (10 µM), 44%; in the assay with NCI-H460 lung, 46.4%; in the assay on HOP-92 NSCLC (10 µM) it was 59.9%; in the assay on NCI-H522 lung, 73%. The growth was 97.5% with A549/ATCC NSCLC (10 µM); 87.6% with 786-0 renal (10 µM); 2.62% (active) with COLO 205 colon (10 µM); 129% with DU-145 prostate (10 µM unless noted); 104% in the assay with K-562 leukemia (10 µM); 80.7% in the assay with MALME-3M melanoma (10 µM). The growth in the assay on MDA-MB-231 breast (10 µM) is 74.4%; with RXF 393 renal (10 µM unless noted), 47.2%; in the assay on SF-268 CNS (10 µM), 79.6%; in the assay on SF-295 CNS (10 µM), 89.9%; in the assay on SF-539 CNS (10 µM), 88.8%; in the assay on UACC-257 melanoma (10 µM), 95%.
